HCMV inh = inhibitors of human cytomegalovirus | HFF cells, HCMV-luciferase reporter, 72 h; stronger effect = lower value | activity change, negative = inhibition, % at 57.5 µM | hit rate 4.5% among 410,000; in the data active = activity change below about -60%; inconclusive = no clear call, values can overlap the other calls; inactive = above about -39%; also: % is scaled to controls: 0 for no effect and ±100 for the full control effect
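Two-dose cell screen: HFF monolayers treated with compounds and infected with luciferase-expressing HCMV at 1 PFU/cell, 72 h at 37C, then lysed for luciferase measurement.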
HCV inhibitor = HCV inhibition. Huh7.5.1 HCVcc-Cre infection, luciferase reporter, 44 h. Potency, µM (titrated, usually from 41.8 µM), inactives show at the highest dose activity change, negative = inhibition, actives largely listed as inhibitors. hit rate 3.4% among 340,000; also: potency is read from the fitted curve at half-maximal effect; % is scaled to controls: 0 for no effect and ±100 for the full control effect
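HCVcc-Cre virus at an moi near 0.5 was added right after compound to cells cultured 4 h from seeding (1,000 cells/well). Luciferase activity was determined 44 h later, 15 min after substrate addition at RT.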
CHX counter-1 = counter-screen for Shiga toxin inhibitors: cycloheximide protein synthesis inhibition; AID 2314; hit rate 12% among 300,000; max response, %; cell reporter, cycloheximide protein synthesis inhibition counterscreen; in the data active = max response mostly above about 13%, no sharp cut-off; inactive = mostly below about 14%; also: read at 38.3 µM for the half of the compounds with a filed dose; 0% is about no effect
Pf growth 48h = inhibits P. falciparum growth in the first generation, 48 h. P. falciparum luciferase growth in erythrocytes, 48 h. Potency, µM (titrated, usually from 28.7 µM), for inactives: top-dose activity change, negative = inhibition, hits mostly inhibitors. hit rate 5.9% among 310,000. AID 504832; also: potency is read from the fitted curve at half-maximal effect; % is scaled to controls: 0 for no effect and ±100 for the full control effect
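Read-out is firefly luciferase luminescence from an integrated reporter in P. falciparum, so falling signal marks reduced parasite growth. Infected erythrocytes were at 2% hematocrit and 0.1% parasitemia (final) in Albumax-supplemented RPMI 1640.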
Shiga toxin inh = Shiga toxin inhibition | Vero cells, Shiga toxin protein synthesis inhibition reporter | AID 2315 | hit rate 9.2% among 290,000 | inhibition, % at 38.7 µM; in the data active = inhibition mostly above about 28%, no sharp cut-off; inactive = mostly below about 43%; also: 0% is about no effect
Pf growth 96h = inhibits malaria parasite growth, 96 h; AID 504834; Potency, µM (doses to about 28.7 µM), inactives show at the highest dose activity change, negative = inhibition, hits mostly inhibitors; hit rate 6.9% among 320,000; P. falciparum luciferase reporter growth, 96 h; also: potency is read from the fitted curve at half-maximal effect; % is scaled to controls: 0 for no effect and ±100 for the full control effect
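Two-generation exposure (96 h) targets delayed-death phenotype. Reporter parasites carrying integrated firefly luciferase, in red cells at 2% hematocrit and 0.05% parasitemia final, kept at 37 C, 5% CO2; luminescence loss indicates inhibition.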
CHX counter-2 = counter-screen for Shiga toxin inhibitors: cycloheximide protein synthesis block. shares compounds with Shiga toxin inh. Cycloheximide counterscreen, protein synthesis reporter, Shiga toxin assay. Potency, µM (doses to about 38.3 µM), without a hit: at the highest dose activity (activation), most hits filed as activators. hit rate 3% among 510. AID 2318; calls by dose curve; also: potency is read from the fitted curve at half-maximal effect; 0% is about no effect
The depositor's hits bear a star; ? = inconclusive; . = no result given; [ ] = another dose, or the depositor's remark. In the library only some 21% were active in any assay of this set; here they are far more common. Unless noted, calls follow the shape of the dose curve; as a rule, active = well fitted inhibition curve with a large enough effect; inconclusive = small, poorly fitted or top-dose-only effect, or another doubt; inactive = no such curve, though single readings can be large or run the other way.

SMILES	HCMV inh	HCV inhibitor	CHX counter-1	Pf growth 48h	Shiga toxin inh	Pf growth 96h	CHX counter-2
Cc1nc2c([nH]c3ccccc32)c(=O)n1N	117	17%	28*	55%	88	?	.
CS(=O)(=O)Nc1ccc(C2=NN(C(=O)C3CCCCC3)C(c3cccs3)C2)cc1 (stereo not given)	-62*	5%	-1	?	-8	?	.
COc1cccc(C2C(C(=O)Nc3ccccc3)=C(C)N=c3s/c(=C/c4ccc(OCC(=O)O)cc4)c(=O)n32)c1 (stereo not given)	24	24%	-5	7.4µM*	-13	1.2µM*	.
CC1CCCC(C)N1C(=O)Cn1nnc(-c2ccccc2)n1 (stereo not given)	?	6%	4	-5%	33*	38%	-1%
O=C(Nc1cccc(-c2csc(Nc3ccc(Cl)cc3)n2)c1)c1ccccc1	-22	?	2	?	29*	?	?
C/C(=N/NC(=O)c1nnn(-c2nonc2N)c1COc1ccccc1)c1ccc(O)cc1	2	1%	-1	13%	1	70%	.
COc1ccc(N(C(=O)c2csnn2)C(C(=O)NC2CCCC2)c2cccs2)cc1 (stereo not given)	-5	1%	-6	-9%	56*	1.5µM*	-4%
COc1cccc(Cn2ccn(-c3ccc(F)cc3)c(=O)c2=O)c1	-19	.	.	.	.	.	.
O=C(/C=C/c1ccc(Cl)cc1)N1CCN(Cc2ccccc2)CC1	32	-15%	9	.	25*	?	3%
Cn1c(=O)c2ncn(CC(=O)NCCOc3ccccc3)c2n(C)c1=O	-21	13%	5	-2%	27*	?	0%
Cc1ccc(N(C(=O)CNC(=O)c2ccco2)C(C(=O)NC2CCCC2)c2ccncc2)c(C)c1 (stereo not given)	0	10%	-3	-29%	-12	14%	.
CCSc1nnc(-c2ccc(S(=O)(=O)N3CCCC3)cc2)n1C	-35	-11%	9	?	67*	-52%	-1%
CCOc1ccc(OCC)c(S(=O)(=O)n2cc(C)nc2CC)c1	-38	-9%	3	?	-9	?	.
Cc1ccc(-c2nn3c(C)nnc3s2)cc1NC(=O)C(C)C	33	3%	11	.	29	?	.
c1ccc(CCn2nnnc2C(c2cccnc2)N2CCN(c3nc4ccccc4s3)CC2)cc1 (stereo not given)	?	25µM*	-1	13µM*	-13	7%	.
COc1ccc(CCNC(=O)CCCn2c(=O)c3ccccc3n(Cc3ccccc3)c2=O)cc1OC	-15	.	.	.	.	.	.
OC(c1ccccc1)(c1ccccc1)C1CCNCC1	?	25%	-5	-21%[12.8 µM]	-25	13%	.
COc1ccc(C(=O)Nc2cccc3nc(C)ccc23)cc1OC	39	1%	10	13%	24*	55%	1%
C/C(=N\OC(=O)NC(C)C)c1sc(-c2ccccc2)nc1C	89	?	26*	41%	52	24%	.
COc1cccc(NC(=O)c2cccs2)c1	-3	20%	54*	77%	135*	?	.
Cc1cc(Nc2ccccc2)n(-c2cccc(Cl)c2)n1	-37	?	4	16%	7	.	.
Cc1cccc(CCNC(=O)c2sc3nc4n(c(=O)c3c2C)CCCC4)c1	30	.	.	.	.	.	.
S=C(Nc1cccnc1)N1CCc2ccccc21	41	17%	-1	10%	-4	5.2µM*	.
C#CCSc1ncc(-c2ccccc2)cn1	31	0%	44*	358%	77*	54%	.
O=C(Nc1ccccc1)c1ccc(S(=O)(=O)N2CCOCC2)cc1	-11	8%	5	3%	53*	.	4%
SMILES	HCMV inh	HCV inhibitor	CHX counter-1	Pf growth 48h	Shiga toxin inh	Pf growth 96h	CHX counter-2
COc1cc2ccc(-c3ccc4ccccc4n3)cc2cc1OC	22	.	.	.	.	.	.
COc1cccc(/C=N/n2c(-c3n[nH]c4c3CCC4)n[nH]c2=S)c1OC	6	19%	1	52%	-1	47%	.
Cc1ccc(Cl)cc1N1CCN(CCCNC(=O)c2nnc(Cc3cccc(Cl)c3)o2)CC1	-102*	.	-5	.	-3	.	.
O=C(CCC1CCCN(Cc2ccncc2)C1)NCc1ccc(F)c(F)c1 (stereo not given)	-34	6%	-1	-12%	-2	?	.
Cc1cnc(NC(=O)c2ccc(-c3nc4ccccc4s3)o2)s1	149	-3%	11	0%	60*	11%	?
CC(=O)Nc1ccc(N=Nc2ccccc2)cc1	99	-14%	49*	176%	65*	-7%	.
CC(C)c1ccc(NC(=O)C(Cc2ccccc2)NS(=O)(=O)c2ccc3c(c2)oc(=O)n3C)cc1 (stereo not given)	-24	.	.	.	.	.	.
CCC(C)(O)c1[nH]c2ccc(C(F)(F)F)cc2c1C (stereo not given)	-14	-25%	-3	-26%	18*	19%	1%
COc1cc(C(O)c2nc(/C=C/c3ccc(C(F)(F)F)cc3)cs2)ccc1F (stereo not given)	-32	.	.	.	.	.	.
COc1ccc(CNC(=O)CSc2ncc3c(n2)-c2cc(Cl)ccc2N(Cc2ccccc2)S3(=O)=O)cc1OC	-12	.	.	.	.	.	.
CC1(C(=O)Nc2ccc3c(c2)OCO3)CCN1Cc1csc2ccccc12 (stereo not given)	-20	.	.	.	.	.	.
CC1CCc2sc(C(=O)NN)cc2C1 (stereo not given)	-23	8%	11	47%	36*	32%	-3%
O=C(COC(=O)c1cncc(Br)c1)Nc1nc(-c2ccc(F)cc2)cs1	17	-28%	8	58%	27*	43%	?
COc1ccc(-c2cc(-c3ccccc3O)[nH]n2)cc1OC	215	?	15	35%	81*	-26%	2.5µM*
Cc1cccnc1Nc1nc(-c2ccc(F)cc2)cs1	-10	?	57*	73%	103*	0%	.
O=C(NC(Cc1ccccc1)c1nc2ccccc2[nH]1)c1cccc([N+](=O)[O-])c1 (stereo not given)	-26	?	9	?	8	12µM*	.
COc1ccc(-c2cc(C(=O)N/N=C(\C)c3cccnc3)c3cc(C)ccc3n2)cc1OC	-5	?	-3	?	-6	?	.
CSCCC(NC(=O)c1ccco1)C(=O)N(C)CC(=O)Nc1c(Cl)cccc1Cl (stereo not given)	-20	-5%	.	8%	.	7%	.
O=[N+]([O-])c1ccc(C2=NCCO2)cc1	-5	-2%	39*	26%	74*	60%	.
COc1ccc(Cn2c(=O)c3ccccc3n3c(-c4cccc(OC)c4OC)nnc23)cc1	-89*	.	.	.	.	.	.

Compound activity from PubChem BioAssay.
